B1: ENSMUSG00000022095.41|Fam160b2|101:105 (ssRNA)
RNA: GGGAGUUCUACAGUCCGACGAUCGCUUCGAUAUCCGCAUGCUAUGAGGUUUCAAGGAGGUGCUGGCUCCUAAGGCAGUGGUAUUCUUGGAGCCUUUUAGAGGAGCUAGAGGAUGGCCAGUGAGCGCCUAGAUGCUGCCCUGCAACACAUGCGUGACUAUCUCUGCUAUAUUGUGACCAGGGCCACAACAUGAGACAACUCCAGGGGCCAGGGAGAUGAACUGCUGUCUUUGAGGCUGGCUAAAAAAACAAUCCAGUCCAGAGAGAUGGGGAGGGGGGGAGCAAGAACCCUGUCUGUUACAUUACUCUUGCGGUCGCACUAGUGUGGAAUUCUCGGGUGUCAAGG
B2: ENSMUSG00000031028.396|Tub|202:206 (ssRNA)
RNA: GGGAGUUCUACAGUCCGACGAUCGCUUCGAUAUCCGCAUGCUAUUGACCACUGGCGCUGUGAACACAGGCUAAUGGACUUCAGAUACCAGGGCCCCGGGAUCACCUGGGUUAGCCUCUCCCACAGGAAGAUCCCUUACCCCUCAUCCCCUCUUCUUUUUGGUCCUUGGCUGGGUAGCAAAUUGGUGAGAAGAGCAGCCUAGUCUGUAAGAGUGCAGGGCAGCUGGAACCUUAGGCAGCUCCUCUCAUACCUACCGGCUCCACACCCUAACACUCUCCACCCUCUGCUCCAAACCAGUUCUUCUCUCUUGCGGUCGCACUAGUGUGGAAUUCUCGGGUGUCAAGG
B3: ENSMUSG00000028439.152|Fam219a (ssRNA)
RNA: GGGAGUUCUACAGUCCGACGAUCGCUUCGAUAUCCGCAUGCUAGGCCUCCUGUGCCCCAUUGCCAUUUCACCCUAGCUCAAAGUCCAGGAGCCAGGCUUCCAGAAAGGCUCUUCAAGAGCAAGCUUAAGGAAAUACAGUGAGCCAAGUGGCUGUAUGAUAUGGUAUGGUAUGGUAUGGUAUGGUAUGGUAUGGUAUGCACAUGUGUGUGCAUGUGUGUGUGCCUGUGUGUGUGCGUGUGCGUGUGUGUAUGUGUGUGCGUGUGUGUGUGUGUGUGUUGUACCCGAGUGUGUGUUGAGCCUAUCCUCUUGCGGUCGCACUAGUGUGGAAUUCUCGGGUGUCAAGG
B4: ENSMUSG00000028439.151|Fam219a (ssRNA)
RNA: GGGAGUUCUACAGUCCGACGAUCGCUUCGAUAUCCGCAUGCUAAAGGCUGGCCUCCUGUGCCCCAUUGCCAUUUCACCCUAGCUCAAAGUCCAGGAGCCAGGCUUCCAGAAAGGCUCUUCAAGAGCAAGCUUAAGGAAAUACAGUGAGCCAAGUGGCUGUAUGAUAUGGUAUGGUAUGGUAUGGUAUGGUAUGGUAUGGUAUGCACAUGUGUGUGCAUGUGUGUGUGCCUGUGUGUGUGCGUGUGCGUGUGUGUAUGUGUGUGCGUGUGUGUGUGUGUGUGUUGUACCCGAGUGUGUGUUGAGCUCUUGCGGUCGCACUAGUGUGGAAUUCUCGGGUGUCAAGG
B5: ENSMUSG00000028439.149|Fam219a (ssRNA)
RNA: GGGAGUUCUACAGUCCGACGAUCGCUUCGAUAUCCGCAUGCUAGAAGCAAGAGAUAAGGCUGGCCUCCUGUGCCCCAUUGCCAUUUCACCCUAGCUCAAAGUCCAGGAGCCAGGCUUCCAGAAAGGCUCUUCAAGAGCAAGCUUAAGGAAAUACAGUGAGCCAAGUGGCUGUAUGAUAUGGUAUGGUAUGGUAUGGUAUGGUAUGGUAUGGUAUGCACAUGUGUGUGCAUGUGUGUGUGCCUGUGUGUGUGCGUGUGCGUGUGUGUAUGUGUGUGCGUGUGUGUGUGUGUGUGUUGUACCCGACUCUUGCGGUCGCACUAGUGUGGAAUUCUCGGGUGUCAAGG
B6: ENSMUSG00000028439.148|Fam219a|134:138;144:178;183:190;193:202;205:214;216:220;222:238;240:257 (ssRNA)
RNA: GGGAGUUCUACAGUCCGACGAUCGCUUCGAUAUCCGCAUGCUAAGGCUGGAAGCAAGAGAUAAGGCUGGCCUCCUGUGCCCCAUUGCCAUUUCACCCUAGCUCAAAGUCCAGGAGCCAGGCUUCCAGAAAGGCUCUUCAAGAGCAAGCUUAAGGAAAUACAGUGAGCCAAGUGGCUCAUACAUAUGCAUACCAUACCAUACCAUACCAUACCAUACCAUACCACAACACACACCAACACACACACCCACACACACACCCACACCCACACACAUACACACACCCACACACACACACACACAUGUCUCUUGCGGUCGCACUAGUGUGGAAUUCUCGGGUGUCAAGG
B7: ENSMUSG00000028439.136|Fam219a (ssRNA)
RNA: GGGAGUUCUACAGUCCGACGAUCGCUUCGAUAUCCGCAUGCUAAACCAGUGCAUCUGUCUCUCUGCCUCAUCCCCACACCGCCCUGCCACCCCCAGUCUUCUGUCUAUUGGUUCCAGGCUGGAAGCAAGAGAUAAGGCUGGCCUCCUGUGCCCCAUUGCCAUUUCACCCUAGCUCAAAGUCCAGGAGCCAGGCUUCCAGAAAGGCUCUUCAAGAGCAAGCUUAAGGAAAUACAGUGAGCCAAGUGGCUGUAUGAUAUGGUAUGGUAUGGUAUGGUAUGGUAUGGUAUGGUAUGCACAUGUGUGCUCUUGCGGUCGCACUAGUGUGGAAUUCUCGGGUGUCAAGG
B8: ENSMUSG00000028439.150|Fam219a (ssRNA)
RNA: GGGAGUUCUACAGUCCGACGAUCGCUUCGAUAUCCGCAUGCUAAGAGAUAAGGCUGGCCUCCUGUGCCCCAUUGCCAUUUCACCCUAGCUCAAAGUCCAGGAGCCAGGCUUCCAGAAAGGCUCUUCAAGAGCAAGCUUAAGGAAAUACAGUGAGCCAAGUGGCUGUAUGAUAUGGUAUGGUAUGGUAUGGUAUGGUAUGGUAUGGUAUGCACAUGUGUGUGCAUGUGUGUGUGCCUGUGUGUGUGCGUGUGCGUGUGUGUAUGUGUGUGCGUGUGUGUGUGUGUGUGUUGUACCCGAGUGUGUCUCUUGCGGUCGCACUAGUGUGGAAUUCUCGGGUGUCAAGG
B9: ENSMUSG00000061578.707|Ksr2|13:17 (ssRNA)
RNA: GGGAGUUCUACAGUCCGACGAUCGCUUCGAUAUCCGCAUGCUACCUGUAGUCUCUACACACAUCUUCUUCUAAGACCACUAAUAACACCGCCUUUCUCCUUGAUCCGGGCCUCAGACCUCUUCAGAGAUUCUUUCUCUGAAUGUACGUGGGGGACUCCAACAGAUGUUGGGAGAAGACUCAAUAUGAGCAUACGGGGUCAUUGUUCAAUCCUGUAUCAAGACCUUGGAGUUGUCUAAGGCUGUGGGUUUUAAAUACCUGCUGCAGGCCUCCCAUCUCUGGCUCUUUGUUUCCACUCUGGCCCACUCUUGCGGUCGCACUAGUGUGGAAUUCUCGGGUGUCAAGG

In all, about 9,900 sequences were measured (“r (bound/input frequency ratio)”: median about 0.7, highest 2% from about 6.5 on). This excerpt belongs to a sample that is enriched for the highest values.

The target of the assay is TDP-43 (Homo sapiens, UniProt Q13148 1-414). As to the kind of experiment: RNA Bind-n-Seq with designed 260-mer pool; 25 mM Tris-HCl, 150 mM KCl, 3 mM MgCl2, BSA (printed 500 mg/mL), 20 units/mL SUPERase IN; pH not stated; 500 nM RNA pool, 1 h, 4 C; TDP-43 5, 50, 500 nM; high values mean tight binding. As to conditions: protein: recombinant; tags: SBP (GST cleaved off with PreScission; pGEX-GST-SBP). A digest of the protocol: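 In 25 mM Tris-HCl, 150 mM KCl, 3 mM MgCl2, BSA and SUPERase IN, 500 nM of an in vitro-transcribed 260-nt 3′ UTR oligo pool was incubated for 1 h at 4 °C with SBP-tagged TDP-43 (5, 50 or 500 nM) captured on streptavidin beads. RNA remaining after washes was biotin-eluted, reverse transcribed, PCR-amplified and sequenced. Binding, R, is the bound-sample abundance of each oligo, normalized to mapped reads, divided by its abundance in input. Each duplicate used a separate, independent protein batch.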
Chain of TDP-43 (Q13148 whole entry): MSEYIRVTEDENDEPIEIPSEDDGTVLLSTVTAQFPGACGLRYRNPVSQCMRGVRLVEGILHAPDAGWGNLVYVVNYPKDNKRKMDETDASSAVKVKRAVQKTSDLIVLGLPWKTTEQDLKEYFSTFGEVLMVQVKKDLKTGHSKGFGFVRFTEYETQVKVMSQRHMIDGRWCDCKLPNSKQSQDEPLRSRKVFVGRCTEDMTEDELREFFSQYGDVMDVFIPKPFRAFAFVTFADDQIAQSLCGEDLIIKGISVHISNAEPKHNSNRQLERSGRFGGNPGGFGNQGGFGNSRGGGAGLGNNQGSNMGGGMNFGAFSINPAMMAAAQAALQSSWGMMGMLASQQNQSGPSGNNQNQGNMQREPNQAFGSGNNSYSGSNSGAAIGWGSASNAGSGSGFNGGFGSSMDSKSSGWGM
Take B1: the binding signal was 1 R (bound/input frequency ratio). For B2, the binding signal was 1.04 R (bound/input frequency ratio).

With B3, the binding signal was 7.8 R (bound/input frequency ratio). With B4 the figure was 6.07 R (bound/input frequency ratio); with B5, 6.67 R (bound/input frequency ratio); with B6, 4.64 R (bound/input frequency ratio). In the case of B7 it was 1.84 R (bound/input frequency ratio); in that of B8, 7.17 R (bound/input frequency ratio); in that of B9, 0.284 R (bound/input frequency ratio).

The values are drawn from paper PMC12864922, “TDP-43 directly inhibits mRNA accumulation in neurites through modulation of mRNA stability”.
